# Reference: PubChem BioAssay AID1220 (Sanford-Burnham Center for Chemical Genomics, 2008)
# About 1,300 (0.68%) of roughly 190,000 compounds were called active. The sample as a whole holds a higher share of actives than the screen did. Unmarked numbers belong to inactive results. No stated cut-off is given here; in the data, active means inhibition above about 50%; inactive means the rest.
# Target: Mannose-6-phosphate isomerase (Homo sapiens) (UniProt P34949)
# Assay: human PMI inhibitors, high substrate, primary screen, biochemical, fluorescence intensity, high mannose 6-phosphate (AID 1220)
# Details: recombinant PMI enzyme, coupled fluorescence intensity; at 20 µM; stronger effect = higher value
# Chain of Mannose-6-phosphate isomerase (Homo sapiens) (P34949 whole entry, looked up): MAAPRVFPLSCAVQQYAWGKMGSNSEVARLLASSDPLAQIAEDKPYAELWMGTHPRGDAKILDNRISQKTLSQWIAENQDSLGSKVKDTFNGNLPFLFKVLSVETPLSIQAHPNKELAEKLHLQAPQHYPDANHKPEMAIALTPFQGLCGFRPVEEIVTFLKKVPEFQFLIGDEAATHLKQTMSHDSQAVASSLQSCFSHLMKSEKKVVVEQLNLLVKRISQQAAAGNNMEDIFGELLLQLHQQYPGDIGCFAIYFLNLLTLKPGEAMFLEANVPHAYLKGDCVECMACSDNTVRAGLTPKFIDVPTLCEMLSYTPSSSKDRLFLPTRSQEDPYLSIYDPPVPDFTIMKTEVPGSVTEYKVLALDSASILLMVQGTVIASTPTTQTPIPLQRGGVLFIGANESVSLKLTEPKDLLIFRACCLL
row,SMILES,inhibition
1,CCn1c(C)c(C(C)=O)c(N2CCN(c3ccc(F)cc3)CC2)nc1=S,-6.4%
2,CCCS(=O)(=O)C(=C(Nc1ccccc1)Nc1ccccc1)S(=O)(=O)CCC,-4.7%
3,Cc1ccc(NC(=S)N(Cc2ccco2)C2CCN(C(C)C)CC2)cc1,-8.2%
4,Cn1c(SCC(=O)c2ccc3c(c2)OCO3)nnc1C1COc2ccccc2O1 (configuration not stated),1.3%
5,O=C(Cn1c2c(sc1=O)C1c3ccccc3OCC1CS2)Nc1ccc(Cl)cc1 (configuration not stated),8.7%
6,CC(=O)c1ccc(NC(=S)NCc2cccnc2)cc1,-2.6%
7,O=C(NCc1ccccc1)C1=C[C@@H](c2ccc(Br)cc2)C[C@@H](OCCCCO)O1,60.5% (active)
8,CCN1C/C(=C/c2ccc(OC)c(O)c2)C(=O)/C(=C/c2ccc(OC)c(O)c2)C1,36.6%
9,O=C(CCN1CCOCC1)c1ccc(Cl)cc1,26.3%
10,COC(=O)/C=C1/N/C(=N\c2nc(C)cc(C)n2)N(c2ccccc2)C1=O,13.3%
11,Cc1cc(C)cc(NC(=S)NCC2CCN(C(C)c3ccccc3)C2)c1 (configuration not stated),-1.3%
12,CNC(=S)N(Cc1ccco1)Cc1cc2cc3c(cc2[nH]c1=O)OCCO3,52.2% (active)
13,CN1CCOc2cc(S(=O)(=O)Nc3ccc(F)cc3)ccc21,0.5%
14,Oc1ccc(Br)cc1C=Nc1ccc2[nH]ncc2c1,55.4% (active)
15,Nc1c(C(=O)Nc2ccccc2)sc2nc(-c3ccco3)ccc12,15.1%
16,CCOc1ccc(CNC(=O)CCc2cn(Cc3ccccc3)c3ccccc23)cc1,0.6%
17,O=C(Nc1ccc2c(c1)CCC2)Nc1ccc2c(c1)OCO2,11%
18,O=S(=O)(c1ccccc1)c1nc(NCc2cccnc2)sc1Cl,-5.8%
19,COc1cc(C2NC(=O)NC(O)(C(F)(F)F)C2C(=O)c2ccc(Cl)cc2)ccc1O (configuration not stated),2.5%
20,CC(=O)N1CCC(N(CCN2CCOCC2)C(=S)Nc2cccc(C)c2)CC1,-11.5%
21,CCS(=O)(=O)c1ccc2oc(SCC(=O)Nc3ccc(OC)cc3OC)nc2c1,14.5%
22,CC1OC(OCC2OC(Oc3c(-c4ccc(O)cc4)oc4cc(O)cc(O)c4c3=O)C(O)C(O)C2O)C(O)C(O)C1O (configuration not stated),16.6%
23,Cc1ccc(N/C=C2\CCCCC2=O)c(C)c1,-0.6%
24,O=C(N=Nc1ccc(NOC(=O)c2ccccc2Br)cc1)c1ccccc1O,65.2% (active)
25,CCOC(=O)C1=C(CSc2nccn2C)NC(=O)NC1c1cc(C)ccc1C (configuration not stated),-2%

row,SMILES,inhibition
1,CCN(C(=O)CN1CCN(c2ccc(O)cc2)CC1)c1c(N)n(Cc2ccccc2)c(=O)[nH]c1=O,51.6% (active)
2,O=C(NCCCn1ccnc1)C(Cc1ccc([N+](=O)[O-])cc1)N1C(=O)c2ccccc2C1=O (configuration not stated),-5.8%
3,O=C(NC1CCCCC1)C(c1ccccc1)N(C(=O)c1cccs1)c1ccc2c(c1)OCO2 (configuration not stated),-2.5%
4,COC(=O)CS(=O)(=O)c1cc([N+](=O)[O-])ccc1NC(=O)OC,13.9%
5,CC(C)OCCCNc1ncc2c(n1)CC(c1ccccc1)CC2=O (configuration not stated),53.2% (active)
6,COc1cccc(NC(=O)C2CCCCC2)c1,5.6%
7,CCC(=O)NC(c1ccc(N(C)C)cc1)c1c(O)ccc2ccccc12 (configuration not stated),62% (active)
8,CCNc1ccc(C(=O)OCC)cc1NC(=O)c1cccc(N(C)C)c1,6.9%
9,CCN(CC)c1ccc(NS(=O)(=O)c2ccc3c(c2)oc(=O)n3C)c(C)c1,23.7%
10,O=C1C(c2ccncc2)=C(O)c2ccccc21,-4.7%
11,C=CCn1c(O)c(C(CC)=NCCN2CCOCC2)c(=O)[nH]c1=O,-15.4%
12,N#CCCCN1C(=O)C(O)(CC(=O)c2ccc3c(c2)OCCO3)c2ccccc21 (configuration not stated),11.1%
13,FCCCOc1ccc(-c2nccc(-c3ccc(Br)cc3)n2)cc1,8.4%
14,Cn1c(=O)[nH]c(=O)c2[nH]c(N(Cc3ccccc3)Cc3ccccc3)nc21,10.1%
15,Cc1cc(C(=O)COc2cccnc2[N+](=O)[O-])c(C)n1Cc1ccco1,59.5% (active)
16,O=C1CN(CC(=O)Nc2cccc(Cl)c2Cl)c2ccccc2N1,-43.6%
17,CCOC(=O)c1sc2nc(CC(=O)OC)nc(N(C)CCc3ccccn3)c2c1C,-1.1%
18,CCc1nnc(NC(=O)CCC(=O)N2CCN(CCc3ccccc3)CC2)s1,-5.9%
19,Nc1ccccc1Nc1cc(-c2ccccc2)[nH]n1,28%
20,CC(C)C1C(C#N)=C(N)Oc2n[nH]c(-c3ccccc3)c21 (configuration not stated),9%
21,O=[N+]([O-])c1cc(CN2CCCC2)c2cccnc2c1O,44.4%
22,COc1cc(C(F)(F)F)nc(-c2ccccn2)n1,4.9%
23,S=C(Nc1ccc2cn[nH]c2c1)Nc1ccccc1Cl,42.1%
24,COC(=O)c1ccc(S(=O)(=O)N2CCCCC2)o1,9%
25,O=C(ONc1ccc(N=NC(=O)c2ccccc2O)cc1)c1ccccc1,22.9%

row,SMILES,inhibition
1,Cc1ccc(OCC(=O)c2cc(C)n(C3CC3)c2C)c([N+](=O)[O-])n1,10.6%
2,c1cncc(-c2cccnc2)c1,-2.8%
3,CC1CCC(C(C)C)C(OC(=O)COC(=O)c2ccc(N)cc2)C1 (configuration not stated),16.2%
4,O=C(O)CCCNc1cc(N2CCC3(CC2)OCCO3)c2noc3c2c1C(=O)c1ccccc1-3,54.1% (active)
5,Cn1c(/C(C#N)=C/c2cccc(O)c2)nc2ccccc21,6.4%
6,CCOc1ccc(NC(=O)C2CC(C)=C(C)CC2C(=O)O)cc1 (configuration not stated),0.7%
7,c1ccc(Nc2cccc(Nc3ccccc3)c2)cc1,29.3%
8,CCCc1ccc(O)c(N=Cc2cc(Br)cc(OCC)c2O)c1,53.1% (active)
9,COc1cc(/C=C(\C#N)c2nc3ccccc3s2)cc([N+](=O)[O-])c1O,71.2% (active)
10,Cc1cc(N2CCN(C)CC2)nc2ccc(NC(=S)N3CCN(c4ccc(F)cc4)CC3)cc12,29.1%
11,O=C(CCCCCn1c(=O)[nH]c2ccccc2c1=O)N1CCN(Cc2ccc3c(c2)OCO3)CC1,-4%
12,COc1cc([C@H](Cc2ccccc2)NC(C)=O)oc(=O)c1,53.9% (active)
13,Cc1cc(NC(=O)CSc2nc(-c3ccccc3)nc3c2c(=O)n(C)c(=O)n3C)no1,-6.7%
14,CCOC(=O)c1cc2cc(OC)ccc2[nH]1,-9.7%
15,COc1cc(N=c2ssnc2Cl)cc(OC)c1,27.3%
16,CC1=CC(C)(C)Nc2ccc(OC(=O)CN3C(=O)CCC3=O)cc21,12.7%
17,CCOc1cc(N2CCOCC2)c(OCC)cc1NC(=O)COC(=O)c1ccccc1C,11.5%
18,CCCC(=Nc1ccc(N)cc1)C1=C(O)C(C(=O)OC)C(C)(C)CC1=O (configuration not stated),28.8%
19,COc1ccccc1/C=C/C1=NC(=C\C=C/c2ccccc2)/C(=O)O1,0.5%
20,COC(=O)c1ccccc1NC1OC(=O)c2ccccc21 (configuration not stated),8.6%
21,COc1ccccc1NC(=O)C/C(N)=N/O,-9.6%
22,COc1ccc(/C=N/Nc2cc(N3CCCC3)nc(N3CCCC3)n2)cc1,49%
23,CSc1ccc(C2NC(=O)c3c(sc4c3CCN(C)C4)N2)cc1 (configuration not stated),17%
24,Cc1ccc(C(=O)NCCCNc2ccccc2[N+](=O)[O-])cc1,1.8%
25,O=C(Nc1ccc2oc(Cc3ccc(Cl)cc3)nc2c1)c1cccnc1,7.7%

row,SMILES,inhibition
1,COc1cc(/C=C/C(=O)N2CCCc3ccccc32)cc(OC)c1OC,-12.4%
2,Cc1cc(CNC(=O)COc2ccccc2F)c2ccccc2n1,-0.4%
3,CCOC(=O)N1CCC(NS(=O)(=O)c2ccc3c(c2)CCN3C(C)=O)CC1,2.5%
4,CN(C)CCCN(C(=O)CCOc1ccccc1)c1nc2c(F)cccc2s1,54.4% (active)
5,CCN(CC)c1ccc(N=Cc2ccc(N(CC)CC)cc2O)cc1,19.5%
6,Cc1ccccc1N=Nc1ccc(O)c2ncccc12,31.3%
7,Cc1c(C(N)=O)sc2ncn(CC(=O)NCCc3ccccc3)c(=O)c12,-8.4%
8,CC(=O)c1cc2c(O)c(O)ccc2o1,71% (active)
9,CC(C)C(c1nnnn1C1CCCCC1)N1CCCc2ccccc21 (configuration not stated),8.3%
10,Cc1ccnc(NS(=O)(=O)c2ccc(NC(=O)C3COc4ccccc4O3)cc2)n1 (configuration not stated),-9.4%
11,COc1ccc(C(=O)N2CCCC2)cc1S(=O)(=O)N1CCC(C)CC1,5.6%
12,CC(C)CCN(C(=O)CNC(=O)c1cccs1)C(C(=O)NC1CCCC1)c1ccncc1 (configuration not stated),-1.9%
13,Cc1cc(C)c(S(=O)(=O)/N=C2/C=C(SCC(=O)O)C(=O)c3ccccc32)cc1C,-32.3%
14,O=C(/C=C/c1ccc2c(c1)OCO2)NCCSCc1ccc(Cl)cc1Cl,12.8%
15,O=S1(=O)N=C(N2CCc3ccccc3C2)c2ccccc21,-8.5%
16,O=C(NCc1ccccc1)C1=C[C@@H](c2ccccc2)C[C@@H](OCc2ccc(CO)cc2)O1,61.7% (active)
17,Cc1ccsc1C(=O)NNC(=O)C1CC=CCC1C(=O)O (configuration not stated),-4.3%
18,CC1CCN(CCNC(=O)CN(C)S(=O)(=O)c2cccc3nsnc23)CC1,0.3%
19,O=C(O)CCNS(=O)(=O)c1ccccc1Br,-4%
20,Cn1nc(-c2ccc(C(=O)O)cc2)c2ccccc2c1=O,-4.7%
21,O=C(NCc1nc2ccccc2[nH]1)C1=C[C@H](c2ccccc2)C[C@H](OCc2ccc(CO)cc2)O1,11%
22,O=C(CNCc1ccncc1)Nc1cc(S(=O)(=O)N2CCCCC2)ccc1Cl,-89%
